ChEMBL document CHEMBL4513216, “Probing the Open Global Health Chemical Diversity Library for Multistage-Active Starting Points for Next-Generation Antimalarials” (ACS Infect Dis, 2020)
The whole screen tested about 69,000 compounds, of which about 8,600 (12%) showed an effect of 50% or more. The sample holds strong results, similar compounds and a random draw of the others, so the mix is not that of the screen.

What follows are molecules tested on Plasmodium berghei (assay: Screen against P. berghei liver stage (PbLuc), transformed with Luciferase, at 10uM). Settings: tested at 10 uM.
Type: functional, HepG2

First: Cc1ccccc1N1CCN(C(=O)c2cnc(C3CC3)nc2)C(C)C1 (stereo not given)
Second: CSc1ncc(C(=O)N2CCN(c3ccccc3C)CC2C)cn1 (stereo not given)
The INHIBITION of the first is lower: 43% for the first, 44.8% for the second.

Going from `Cc1ccccc1N1CCN(c2ccncn2)C(C)C1` (stereo not given) to `Cc1ccccc1N1CCN(c2cc(N(C)C)ncn2)C(C)C1` (stereo not given), the INHIBITION rises from 63.2% to 67.4%.

First: Cc1nccn1CCC1CCN(c2ccncn2)CC1
Second: Cc1ccccc1N1CCCN(c2ccncn2)CC1
The INHIBITION of the first is lower: 35.8% for the first, 80.7% for the second.

First: Cc1ccccc1N1CCN(C(=O)c2cnc(N(C)C)nc2C)C(C)C1 (stereo not given)
Second: Cc1ccccc1N1CCN(C(=O)c2ncc(F)cc2F)C(C)C1 (stereo not given)
The INHIBITION of the first is lower: 25.8% for the first, 33% for the second.

Going from `CN(C)c1cc(N2CCN(c3ccccn3)CC2)ncn1` to `Cc1cc(C)nc(C2CCN(c3ccncn3)C2)n1` (stereo not given), the INHIBITION falls from 41.1% to 36.9%.

Compared with `Cc1ccc(N2CCN(c3ccccc3C)CC2C)nn1` (stereo not given), `Cc1nnc(C(C)N(C)Cc2c(C)nn(-c3ccccc3C)c2C)o1` (stereo not given) is lower in INHIBITION: 59.9% for the first, 59.2% for the second.

First: O=S(=O)(C1CC1)N1CC[C@H]2OCC[C@@]2(COc2ncccc2F)C1
Second: O=C1N(c2cccnc2)CCC12CCCN(Cc1ccoc1)C2 (stereo not given)
The INHIBITION of the first is lower: -58.9% for the first, -29.3% for the second.

First: O=C(CCc1ccccc1)N1C[C@@H]2CN(Cc3ccoc3)CCO[C@@H]2C1
Second: Cn1cccc1C(=O)N1CCCC1c1ccc(CN2CCOCC2)cn1 (stereo not given)
The INHIBITION of the first is higher: 29.9% for the first, 13.7375% for the second.

Going from `Cc1ccc(CN2CC(O)CN(C(=O)C3CC3)CC2=O)cc1` (stereo not given) to `NC(=O)C1CCCN(c2ccc(CNC(=O)c3cnsn3)cc2)C1` (stereo not given), the INHIBITION rises from 7.85% to 60.5%.

Going from `CSCCC(=O)N1CCC(CCC(=O)NCC2CCCO2)CC1` (stereo not given) to `CCOC(=O)c1cnn(C2CCN(C(=O)CCC(C)C)CC2)c1N`, the INHIBITION rises from 8.51% to 38.3%.

First: CCOc1ccccc1CCn1cc2[nH]cccc-2c1=O
Second: CC(Cn1cccn1)NCc1nc(-c2ccccc2Cl)no1 (stereo not given)
The INHIBITION of the first is higher: 41.5% for the first, 25.1% for the second.

First: NC(=O)C1CCCN(c2ccc(CNC(=O)c3cc[nH]n3)cc2)C1 (stereo not given)
Second: NC(=O)C1CCCN(c2ccc(CNC(=O)c3csnn3)cc2)C1 (stereo not given)
The INHIBITION of the first is lower: -25.8% for the first, 44.1% for the second.

Compared with `CCN1CCN(C2CCN(Cc3nc(CCOC)no3)CC2)C1=O`, `CCS(=O)(=O)N1CCCN(CCCOC)CC1` is higher in INHIBITION: 19.4% for the first, 63% for the second.

Compared with `CCCS(=O)(=O)N1CCCN(CCCOC)CC1`, `CCCS(=O)(=O)N1CCN(CCCO)CC1` is higher in INHIBITION: -13.6% for the first, 11.5% for the second.

First: Cc1nn(C)c(Cl)c1CNCc1cccnc1N1CCN(C)CC1
Second: O=C1CC(NCc2cnc(N3CCCC3)nc2)CN1c1ccccc1 (stereo not given)
The INHIBITION of the first is lower: 13.4% for the first, 43.9% for the second.

First: CCOc1cc(F)ccc1NC1CCN(CC(F)(F)F)C1=O (stereo not given)
Second: CCN1CCC[C@@H]1CNC(=O)c1cc(COc2ccccc2)[nH]n1
The INHIBITION of the first is lower: -6.51% for the first, 33.4% for the second.

First: CCc1nnc(C(C)N(C)Cc2c(C)nn(-c3ccccc3)c2C)o1 (stereo not given)
Second: Cc1nnc(C(C)N(C)Cc2c(C)nn(-c3ccccc3)c2C)o1 (stereo not given)
The INHIBITION of the first is lower: -77.1% for the first, -10.8% for the second.

Going from `CCc1ccc(S(=O)(=O)NCCOc2ccc3nnc(C)n3n2)s1` to `Cc1ccc(S(=O)(=O)NCCOc2ccc3nnc(C)n3n2)s1`, the INHIBITION rises from 31% to 57.4%.

Compared with `Cc1nnc2ccc(OCCNS(=O)(=O)c3cccs3)nn12`, `Cc1cc(C)n(-c2ccccc2NC(=O)NCCS(=O)(=O)CC(C)C)n1` is higher in INHIBITION: 3.13% for the first, 32.5% for the second.

Compared with `CC(C)C(=O)N1CCc2onc(C(=O)NCCN(C)C)c2C1`, `CC(C)NC(=O)N1CCc2onc(C(=O)NCCN(C)C)c2C1` is higher in INHIBITION: 39.4% for the first, 95.7% for the second.

First: CN(C)CCNC(=O)c1noc2c1CN(C(=O)N(C)C)CC2
Second: Cc1ccc(CN2CCc3onc(C(=O)NCCN(C)C)c3C2)o1
The INHIBITION of the first is lower: 28.2% for the first, 54.4% for the second.

First: Cc1ccc(CN2CCc3onc(C(=O)NC(C)C)c3C2)o1
Second: Cc1ccc(CN2CCc3onc(C(=O)N4CCCC4)c3C2)o1
The INHIBITION of the first is higher: 45.4% for the first, 23.6% for the second.

First: O=C1CC(NCc2cnc(C3CCCCC3)nc2)CN1c1ccccc1 (stereo not given)
Second: O=C1CC(NCc2cnc(-c3cccs3)nc2)CN1c1ccccc1 (stereo not given)
The INHIBITION of the first is higher: 56.5% for the first, 8.92% for the second.

First: Cc1cnn(CC2CCCCN2CCCS(=O)(=O)N(C)C)c1 (stereo not given)
Second: Cc1cnn(CC(C)NCc2nc(-c3cccnc3)no2)c1 (stereo not given)
The INHIBITION of the first is lower: 13.3% for the first, 15.1% for the second.

Compared with `Nc1c(N2CCCC2)ncnc1N1CCOCC1`, `Nc1c(N2CCCCC2)ncnc1N1CCOCC1` is higher in INHIBITION: 7.53% for the first, 10.5% for the second.

Going from `Nc1c(N2CCOCC2)ncnc1N1CCOCC1` to `CC(Cn1cccn1)NCc1nc(-c2ccsc2)no1` (stereo not given), the INHIBITION falls from 50% to 1.78%.

First: CC(Cn1cccn1)NCc1nc(-c2cccnc2)no1 (stereo not given)
Second: CC(Cn1cccn1)NCc1nc(-c2cccc(Cl)c2)no1 (stereo not given)
The INHIBITION of the first is higher: 86.8% for the first, 26.3% for the second.

`COc1ccc(-c2noc(CNC(C)Cn3cccn3)n2)c(OC)c1` (stereo not given) gave an INHIBITION of 53.8%.
